# Screening data deposited in PubChem BioAssay by National Center for Advancing Translational Sciences (NCATS).
# Compounds with a hit are over-represented: about 21% of the library has one in this group of screens.
# TDP1 cell noCPT = qHTS for Inhibitors of human tyrosyl-DNA phosphodiesterase 1 (TDP1): qHTS in cells in absence of CPT. DT40 Tdp1-/- hTDP1 cells, no CPT, ATP luminescence, 48 h. Potency, µM (series often up to 46.2 µM), most hits filed as inhibitors. 420,000 compounds, 15% hits. AID 686978, 2013; note: nearly all actives have a fitted effect of over 55% in size
#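 Compound effects on proliferation are scored in DT40 Tdp1-/-;hTDP1 cells in the absence of CPT. ATP levels (CellTiter-Glo luminescence) are recorded after a ≥48 hr, 37 °C incubation.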
# ELG1 repair inh = blocks ELG1-dependent DNA repair in HEK293T cells; HEK293T ELG1-luciferase reporter, luminescence, 16 h; DNA damage induced by 5-fluorouridine; Potency, µM (series often up to 46.1 µM), usual class: inhibitors; 330,000 compounds, 2.3% hits; note: nearly all actives have a fitted effect of over 55% in size
#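 DMSO vehicle served as the neutral condition. Each well held 2,000 cells given 5-fluorouridine plus compound; after 16 hr at 37 °C/5% CO2, ONE-Glo was added and luciferase measured 30 min later.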
# Gal4-VP16 FLuc = Gal4-VP16 reporter inhibition counter-screen | Drosophila S2 Gal4-VP16 UAS-luciferase, luminescence, 20 h | Potency, µM (doses to about 53.6 µM), usual class: inhibitors | 310,000 compounds, 3.5% hits | AID 2546;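 note: Gal4-VP16 expression switched on by copper sulfate through the metallothionein promoter; nearly all actives have a fitted effect of over 50% in size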
# IL1B secr inh = inhibitors of inflammasome signaling (IL-1 beta secretion); activity change, % at 57.5 µM; AID 743279; THP-1 LPS/ATP IL-1B secretion, AlphaLISA, 16 h; hits give low values; 360,000 compounds, 4.7% hits; in the data active = activity change below about -50%; inconclusive = mostly about -30% to -49%
#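 THP-1 cells pretreated 1 hr with compounds (up to 57.5 uM final), then stimulated with LPS (250 ng/mL final) plus ATP (1.25 mM final); secreted IL-1B measured by AlphaLISA after 16 hr, decreased signal indicating inhibition.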
# RORg inh = inhibitors of mouse ROR gamma transcriptional activity | P51450 | Drosophila S2 Gal4-RORgamma UAS-luciferase reporter, 20 h | Potency, µM (doses to about 53.6 µM), usual class: inhibitors | 310,000 compounds, 5.4% hits | AID 2551; note: nearly all actives have a fitted effect of over 60% in size
# Target sequence (P51450 whole entry, looked up, the tested form may be a part): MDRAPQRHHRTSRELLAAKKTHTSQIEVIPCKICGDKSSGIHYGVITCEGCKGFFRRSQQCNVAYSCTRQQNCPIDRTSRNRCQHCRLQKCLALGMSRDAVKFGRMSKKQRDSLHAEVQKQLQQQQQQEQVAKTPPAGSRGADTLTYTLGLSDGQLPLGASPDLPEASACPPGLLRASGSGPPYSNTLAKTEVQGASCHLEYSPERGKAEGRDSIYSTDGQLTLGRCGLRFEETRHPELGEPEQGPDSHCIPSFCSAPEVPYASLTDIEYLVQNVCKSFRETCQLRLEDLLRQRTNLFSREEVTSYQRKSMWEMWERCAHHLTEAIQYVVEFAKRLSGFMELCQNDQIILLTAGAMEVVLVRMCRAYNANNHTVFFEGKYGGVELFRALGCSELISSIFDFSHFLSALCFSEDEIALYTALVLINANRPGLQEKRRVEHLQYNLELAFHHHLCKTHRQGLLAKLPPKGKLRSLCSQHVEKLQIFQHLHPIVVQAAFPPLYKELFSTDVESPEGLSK
#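 A Gal4/UAS one-hybrid system in insect cells: metallothionein-promoter Gal4–ROR gamma fusion plus Photinus luciferase reporter. Copper sulfate 700 uM final, 20 hr ambient incubation, luminescent detection after 10 min with reagent.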
# TDP1 cell CPT = growth inhibition of DT40 Tdp1-/-;hTDP1 cells with camptothecin (screen for TDP1 inhibitors); chicken DT40 Tdp1-/-;hTDP1 cells + 20 nM CPT, ATP luminescence, 48 h; 420,000 compounds, 12% hits; Potency, µM (top dose mostly 46.2 µM), actives largely listed as inhibitors; note: nearly all actives have a fitted effect of over 55% in size
#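 Cell growth measured by CellTiter-Glo luminescence after a minimum 48 h, 37 C compound exposure with 20 nM CPT in Tdp1-knockout DT40 cells stably expressing hTDP1, seeded 400/well; qHTS titration format.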
# Hits are given with their value; 0 = inactive; ? = inconclusive; - = no result shown; [ ] = dose if it differs, or a comment. Unless noted, calls come from the whole dose curve; as a rule, active = well fitted curve in the direction sought with a large enough effect; inconclusive = small, poorly fitted or top-dose-only effect, or another doubt; inactive = no such curve, though single readings can be large; an effect the other way counts as inactive or inconclusive.
SMILES,TDP1 cell noCPT,ELG1 repair inh,Gal4-VP16 FLuc,IL1B secr inh,RORg inh,TDP1 cell CPT
O=c1[nH]c(=S)[nH]c(O)c1/C=C1/C=c2ccccc2=N1,8.2µM,?,12.6µM,-99.3,12.6µM,7.31µM
COc1ccc(-n2c(O)c(/C(C)=N/Nc3ccccc3)c(=O)[nH]c2=O)cc1,0,7.3µM,0,0,0,0
Cc1cc(/C=C2\C(=O)NC(=O)N(c3ccc(Cl)cc3)C2=O)c(C)n1-c1cccc(C(=O)O)c1,0,0,0,0,0,0
COc1cc(OC2CCN(C(C)=O)CC2)ccc1C(=O)N1CCC(N2C(=O)OCc3ccccc32)CC1,-,-,0,-,0,-
CC(C)(C)NCC(O)c1ccccc1Cl (stereo unspecified),0,-,0,-,0,0
COC(=O)C1=C(c2cccc(OCc3ccccc3)c2)C[C@@H]2CC[C@H]1N2C(=O)NCCCOC(C)C,18µM,0,-,?,-,21µM
Nc1c(C(=O)OC2CCCCC2)c2nc3ccccc3nc2n1CC1CCCO1 (stereo unspecified),16.4µM,?,0,?,11.2µM,?
CN[C@@H]1C[C@@H](c2ccc(Cl)c(Cl)c2)c2ccccc21,11.9µM,-,0,-,0,23.7µM
C[C@H]1CN([C@@H](C)CO)C(=O)c2cc(NC(=O)Nc3cccc4ccccc34)ccc2O[C@@H]1CN(C)Cc1ccc(-c2ccccc2)cc1,16.4µM,0,-,0,-,23.1µM
O=C(c1ccccc1)C1CCCN(Cc2nc(-c3cnccn3)no2)C1 (stereo unspecified),0,0,0,0,0,0
COC(=O)C1=C(c2cccc(OCc3ccccc3)c2)C[C@@H]2CC[C@H]1N2C(=O)NCCOc1ccc(OC)cc1,?,?,-,0,-,23.1µM
OC[C@@H]1CCCN2CCCC[C@@H]12,0,-,0,-,0,0
CCOC(=O)[C@]12Cc3cc(C)ccc3[C@H]1N(Cc1ccccc1)C(=O)c1ccccc12,14.6µM,-,-,0,-,10µM
Cc1nn(C(C)(C)C)c(C)c1/C=N/OC(=O)Nc1ccc(Cl)cc1,?,?,?,-93.7,?,?
COc1ccc(OC)c(C(O)C2CCCCN2)c1 (stereo unspecified),0,0,0,0,?,0
ClCC1C(CCl)C2(Cl)C(Cl)=C(Cl)C1(Cl)C2(Cl)Cl (stereo unspecified),-,-,0,-,0,-
CCCCC(=O)OCC(=O)C1(O)Cc2c(O)c3c(c(O)c2C(OC2CC(NC(=O)C(F)(F)F)C(O)C(C)O2)C1)C(=O)c1c(OC)cccc1C3=O (stereo unspecified),2.1µM,-,-,?,-,1.2µM
COc1cc(OC)c([C@H]2C=C(C)[C@H]3C[C@@H]2C3(C)C)c(OC)c1,?,-,-,0,-,0
O=c1cccc2n1CC1CNCC2C1 (stereo unspecified),0,0,0,0,0,0
CC(=O)c1ccc(Oc2ccc(C(=O)c3ccc(C)c(C)c3)cc2[N+](=O)[O-])cc1,2.3µM,?,0,0,0,8.2µM
COc1ccc(CC(=O)C2C(=O)N(C)c3ccccc32)cc1OC (stereo unspecified),?,-,-,0,-,0
CCN(CC)c1ccccc1,0,0,0,0,0,0
C[C@]12CCC3C(CC[C@H]4C[C@H](O)[C@H](O)C[C@]34C)C1CC[C@@H]2O (stereo partly specified),?,-,-,0,-,20.6µM
Cc1cccn2c(=O)c3cc(C(=O)N4CCC5(CC4)OCCO5)n(C)c3nc12,1.3µM,0,0,0,0,1.2µM
CCCCCN1C(=O)c2ccccc2[C@@]2(C(=O)OCC)Cc3cc(OC)ccc3[C@@H]12,4.61µM,-,-,-,-,7.31µM
SMILES,TDP1 cell noCPT,ELG1 repair inh,Gal4-VP16 FLuc,IL1B secr inh,RORg inh,TDP1 cell CPT
CC1C(=O)OC2O[C@]3(C)CC[C@H]4C(C)CCC1[C@]24OO3 (stereo partly specified),1.2µM,-,0,-,0,7.3µM
Cc1cc(OCc2nn[nH]n2)c2c3c(c(=O)oc2c1)CCC3,0,0,0,0,0,0
C[C@H]1CC[C@]2(OC1)O[C@@H]1C[C@@H]3[C@@H]4CC[C@H]5C[C@@H](O)CC[C@]5(C)[C@@H]4CC(=O)[C@@]3(C)[C@H]1[C@@H]2C,-,-,?,-,0,-
COC1C(C)OC(OC2CC(C)(O)Cc3cc4c(c(O)c32)C(=O)c2c(O)cc3c(c2C4=O)OC2OC3(C)C(O)C(N(C)C)C2O)C(OC)C1(C)OC (stereo unspecified),0.116µM,-,-,-99.2,-,0.082µM
CCCC(c1nnnn1Cc1cccs1)N1CCN(c2nc3ccccc3s2)CC1 (stereo unspecified),?,23.1µM,0,0,0,?
COc1ccc(CNC(=O)/C=C\c2ccc3[nH]cc(CCN(C)C)c3c2)cc1,?,-,0,-,0,?
C[N+]1(C)[C@@H]2CC[C@H]1CC(OC(=O)C(c1ccccc1)c1ccccc1)C2 (stereo partly specified),?,0,0,0,0,?
O=C1NC(=O)N(c2ccc(Cl)cc2)C(=O)/C1=C/c1coc2ccc(O)cc2c1=O,14.6µM,0,0,?,0,14.6µM
COc1ccc(NC(=O)CSc2nc(-c3ccco3)cc(C(F)(F)F)n2)cc1OC,0.92µM,-,-,-,-,1.5µM
Cc1c(C(=O)N2CCC3(CC2)OCCO3)oc2ccc(S(=O)(=O)N3CCOCC3)cc12,0,0,0[0.365 µM],0,0,0
O=C(NCc1ccc(Cl)cc1)C1CCN(C(=O)c2cnn(-c3ccccc3)c2-n2cccc2)CC1,10.3µM,-,-,-,-,14.6µM
Cc1ccc(-n2c(C)nc3ccccc3c2=O)cc1C,14.6µM,0,0,0,0,?
COC(=O)C1=C(c2ccc3ccccc3c2)C[C@@H]2CC[C@H]1N2C(=O)NCCCOC(C)C,14.6µM,0,-,0,-,?
C1=C(c2c[nH]c3ccccc23)CCN(Cc2ccccc2)C1,4.61µM,?,0,0,0,9.2µM
CC1=C[C@H]2[C@]3(O)C(C=C(CO)C[C@]2(O)C1=O)[C@@H]1C(C)(C)[C@]1(O)[C@H](O)[C@H]3C (stereo partly specified),-,-,0,-,0,-
COC(=O)C1=C(c2ccc(S(C)(=O)=O)cc2)C[C@@H]2CC[C@H]1N2C(=O)N1CCCC1,0,-,-,0,-,0
CCOC(=O)[C@]12Cc3cc(C)ccc3[C@H]1N(CCC(=O)OC)C(=O)c1cc(OC)ccc12,8.2µM,-,-,-124.0,-,10.3µM
CC(=O)Oc1ccc2c3c1OC1[C@@H](OC(C)=O)C=C[C@H]4[C@H](C2)N(C)CC[C@]314 (stereo partly specified),-,-,0,-,0,-
CCOC(=O)C1C(=O)NC2(C)CC1c1cc(OC)ccc1O2 (stereo unspecified),0,0,0,0,0[10 µM],0
CN[C@@H]1C[C@H](c2ccc(Cl)c(Cl)c2)c2ccccc21,9.44µM,-,?,-,?,8.41µM
CC1CCC2C(C)C(=O)OC3O[C@]4(C)CCC1[C@@]32OO4 (stereo partly specified),-,-,0,-,0,-
COc1cc2c(cc1OC)C(C(=O)NC(C)C)C1CCCCN1C2=O (stereo unspecified),0,0,0,0,0,0
CCOC(=O)c1ccc(N2C(=O)c3n[nH]c(-c4cccs4)c3C2c2ccc(Cl)cc2Cl)cc1 (stereo unspecified),18.4µM,-,-,-,-,?
O=C(c1ccccc1)N1CCN(c2ccccc2)CC1,23µM,-,-,0,-,0
